Experimental data from PubChem BioAssay (NCI).
The panel holds about 79,000 compounds, 15% with a hit somewhere; the sample as a whole holds those more often. No stated cut-off is given here; in the data, active means growth inhibition above about 70%; inactive means the rest.

Assays:
[1] = NCI Yeast Anticancer Drug Screen. Data for the rad50 strain (AID 155);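 further: 0% = growth of vehicle-only cultures of the same strain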; settings: S. cerevisiae rad50 strain growth inhibition, active compounds read high; at 50.0 µM unless noted
Summary of the method: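 Readout: growth inhibition relative to vehicle-treated cultures. Compound exposure was carried out in a genetically defined yeast strain deficient in DNA damage repair.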

[2] = NCI Yeast Anticancer Drug Screen. Data for the mec2-1 strain (AID 157); settings: S. cerevisiae mec2-1 strain, active compounds read high; at 50.0 µM unless noted
Summary of the method: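 Growth inhibition is read against vehicle-treated controls after compound exposure of the mec2-1 yeast strain, which is defective in DNA damage repair or cell cycle control.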

[3] = NCI Yeast Anticancer Drug Screen. Data for the sgs1 mgt1 strain (AID 161);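 further: 0% = growth of cultures given vehicle only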; settings: S. cerevisiae sgs1 mgt1 strain, active compounds read high; at 50.0 µM unless noted
Summary of the method: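 Compounds are added to genetically altered yeast, and growth is compared with cultures given vehicle alone to give percent inhibition.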

[4] = NCI Yeast Anticancer Drug Screen. Data for the cln2 rad14 strain (AID 165);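 further: 0% = growth equal to vehicle treated cultures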; settings: S. cerevisiae cln2 rad14 strain, active compounds read high; at 50.0 µM unless noted
Summary of the method: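 Growth inhibition, relative to vehicle-treated controls, is the read-out. The test organism is a yeast strain with defined genetic alterations, cln2 rad14.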

[5] = NCI Yeast Anticancer Drug Screen. Data for the bub3 strain (AID 167); settings: S. cerevisiae bub3 mutant strain, active compounds read high; at 50.0 µM unless noted
Summary of the method: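 Readout: yeast growth inhibition, expressed relative to vehicle-only wells. The test organism is a mutant strain from a panel with lesions in DNA repair or checkpoint genes.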

[6] = NCI Yeast Anticancer Drug Screen. Data for the mlh1 rad18 strain (AID 175); settings: S. cerevisiae mlh1 rad18 strain growth inhibition, active compounds read high; at 50.0 µM unless noted
Summary of the method: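 Cells of a genetically altered yeast strain, deficient in DNA damage repair, were treated with compound. Their growth was then compared with that of vehicle-treated cultures to give inhibition.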

Measured: growth inhibition

NNC(=O)c1c(O)ccc2ccccc12
inactive: [1] 19.2% | [2] -28.1% | [3] 23.4% | [4] 20.2% | [5] -4.2% | [6] 12.6%

CC(=O)OC1CC(n2cc(F)c(=O)[nH]c2=O)OC1CO (stereo not given)
inactive: [1] 7.95% | [2] 12.2% | [3] -10.4% | [4] -17% | [5] -0.45% | [6] 2.5%

Clc1ccc(C2ON=C(c3ccccc3)N2C23CC4CC(CC(C4)C2)C3)cc1Cl (stereo not given)
inactive: [1] 5.65% | [2] -17.6% | [3] 2.8% | [4] -20% | [5] -7.9% | [6] -1%

CC1=NN(c2ccc(S(=O)(=O)O)cc2)C(=O)C1N=Nc1ccc(-c2ccc(N=Nc3ccc(O)c(C(=O)O)c3)c(C)c2)cc1C (stereo not given)
inactive: [1] 17.6% | [2] 20.9% | [3] 17.3% | [4] 17.1% | [5] 23.4% | [6] 30.7%

CCC(C(=O)O)C(=O)O.[NH2-].[NH2-].[Pt+2]
inactive: [1] 11.8% | [2] -6.6% | [3] -11.1% | [4] 14.1% | [5] -9.55% | [6] 2.4%

COc1ccc(/C=N/NC(=O)c2ccccc2)c(OC)c1
inactive: [1] 17.1% | [2] 0% | [3] 6.65% | [4] 17.7% | [5] 28.2% | [6] 9.3%

COc1ccc(C2c3cc4c(cc3C(O)C3CCC(=O)N23)OCO4)cc1 (stereo not given)
inactive: [1] -31.6% | [2] 3.3% | [3] -17.2% | [4] -1.25% | [5] -7.4% | [6] -15.1%

COc1nc(NC2OC(COC(C)=O)C(OC(C)=O)C(OC(C)=O)C2OC(C)=O)c(N=CC=Nc2c(NC3OC(COC(C)=O)C(OC(C)=O)C(OC(C)=O)C3OC(C)=O)nc(OC)[nH]c2=O)c(=O)[nH]1 (stereo not given)
inactive: [1] -11.3% | [2] -8.45% | [3] -2.65% | [4] -16.8% | [5] -5.6% | [6] -11.5%

Nc1nc(=O)[nH]c(=O)[nH]1
inactive: [1] -5% | [2] -0.4% | [3] -7.05% | [4] -28.9% | [5] -14.6% | [6] 16.9%

Cc1ccccc1N=C(N)N
inactive: [1] 4.3% | [2] 2.5% | [3] -1.35% | [4] -3.3% | [5] -0.2% | [6] -1.95%

NCC(=O)c1ccc2cc(Br)c3ccccc3c2c1
inactive: [1] 5.7% | [2] 0.45% | [3] -1.2% | [4] 17.9% | [5] 12.4% | [6] 0.15%

CCOC(=O)C(CC(C)C)NC(=O)c1ccc(C)c(OCc2ccccc2)c1[N+](=O)[O-] (stereo not given)
inactive: [1] 17.9% | [2] -8.75% | [3] 37.9% | [4] 0.6% | [5] 11.6% | [6] -3.9%

CC(=O)NNc1nc(C)c(C(/C=C/c2ccc(Cl)cc2)=N/NC(=O)C[N+](C)(C)C)s1
inactive: [1] 15.1% | [2] 7.25% | [3] 9.15% | [4] 21.8% | [5] 21.4% | [6] -0.25%

CCOC(=O)CCC(NC(=O)OCc1ccccc1)C(=O)NNC(=O)OC(C)(C)C (stereo not given)
inactive: [1] 30.1% | [2] 22% | [3] 36.5% | [4] 15.7% | [5] 5.15% | [6] 21.3%

CCOC(=O)C(c1ccc2c(c1)OCO2)C1(NC(=O)c2ccccc2)C(=O)C(C(=O)OC)C(=O)C1C(=O)OC (stereo not given)
inactive: [1] 16.5% | [2] 6.15% | [3] -6.7% | [4] 10% | [5] 1.4% | [6] 10.9%

Oc1ccc(-c2nc(-c3cccnc3)c(-c3ccc(F)cc3)[nH]2)cc1
inactive: [1] 5.2% | [2] -13.7% | [3] 12.8% | [4] 8.55% | [5] 12.5% | [6] 57.8%

COC(=O)C(C)(C)C(C)=O
inactive: [1] -40% | [2] -47.1% | [3] -37.5% | [4] 7.5% | [5] -26.9% | [6] -30.4%

CCN(CC)C(=S)SCC(=O)Nc1nc2c(s1)CCCC2
inactive: [1] -9.25% | [2] -1.25% | [3] -34.2% | [4] 3.75% | [5] 11.3% | [6] 6.9%

CCOC(=O)C1CC1
inactive: [1] -9.65% | [2] -39.5% | [3] 1% | [4] 0.05% | [5] -9.75% | [6] -2.7%

CCCCN1CC(=O)N2CCCC(c3ccccc3)N2C(=O)C1 (stereo not given)
inactive: [1] 7.55% | [2] -0.95% | [3] 17.6% | [4] 15.4% | [5] 10.5% | [6] -3.5%

Fc1cccc(C(Nc2nncs2)Nc2nncs2)c1F
inactive: [1] 5.5% | [2] 8.95% | [3] 29.8% | [4] -1.2% | [5] 5.15% | [6] 28.2%

C/C(CC(=O)Nc1ccc(Cc2ccc(Br)cc2)cc1)=N/Nc1ccc([N+](=O)[O-])cc1[N+](=O)[O-]
inactive: [1] 25.1% | [2] 12.6% | [3] 31.3% | [4] 16.5% | [5] 4.1% | [6] 24.7%

N#CCN1CCc2ccccc2C1
inactive: [1] -8.45% | [2] -7.15% | [3] -6.65% | [4] -33.9% | [5] -11.7% | [6] -6%

CC(=O)OC1CCC(C(C)(C)C)CC1 (stereo not given)
inactive: [1] -12.8% | [2] -41% | [3] -19.2% | [4] 2.5% | [5] -28.2% | [6] -15.8%

Cc1ccc(S(=O)(=O)OCCOCCOS(=O)(=O)c2ccc(C)cc2)cc1
inactive: [1] 30.8% | [2] -0.4% | [3] 2.25% | [4] 4% | [5] 18.9% | [6] 17.8%

CCCCCCCC/C=C\CCCCCCCC(=O)NN
inactive: [1] -7.85% | [2] 0.15% | [3] -4.25% | [4] -76% | [5] -2.7% | [6] -12.8%

CCCCCCCCCCCCCCCCCC(O)CCCCCCCCCCCCCCCCC
inactive: [1] -16.9% | [2] -8.45% | [3] -7.75% | [4] -47.2% | [5] 2.4% | [6] -8.25%

CCCCCC(=O)NNC(=O)CCCCC
inactive: [1] 7.35% | [2] 13.8% | [3] 7.2% | [4] -4.95% | [5] -21.8% | [6] 15.1%

CCOC(=O)c1cnc2c(cnn2CC)c1N1CCCCC1
inactive: [1] -13.9% | [2] 28.2% | [3] 18.9% | [4] -36.9% | [5] 36.6% | [6] 23.4%

O=C(OCCCl)c1ccc(Cl)c(Cl)c1
inactive: [1] 5.75% | [2] -20.1% | [3] 7.05% | [4] 9% | [5] 3.75% | [6] -19.9%

CCOC(=O)N(C)C1(c2ccccc2)CCN(CCCC(=O)c2ccc(F)cc2)CC1
inactive: [1] 23% | [2] -34.9% | [3] 7.55% | [4] -26.6% | [5] -7% | [6] -17.2%

CN(C)Cc1ccccc1
inactive: [1] 28.8% | [2] 15.8% | [3] 14.8% | [4] -58% | [5] 11.1% | [6] 17.6%

Cc1cc(C)cc(N(C2=NCCS2)C2=NCCS2)c1
inactive: [1] 5% | [2] -4.55% | [3] -2.35% | [4] 0.45% | [5] 21.9% | [6] 4.9%

Cc1ccc(Cl)c(NC(=O)Nc2ccccc2Cl)c1
inactive: [1] -3.7% | [2] 3.65% | [3] -7.2% | [4] -15.2% | [5] -2.5% | [6] 20.4%

COc1ccc(SSc2ccc(OC)cc2C(=O)O)c(C(=O)O)c1
inactive: [1] -4% | [2] -19.1% | [3] -21.1% | [4] 1.4% | [5] -36.1% | [6] 1.8%

N#CC1CSCC1=O (stereo not given)
inactive: [1] -6.5% | [2] -8.8% | [3] -20.4% | [4] -12.8% | [5] 9.9% | [6] -1.9%

CC1C=NNC1=O (stereo not given)
inactive: [1] 19.9% | [2] -30.8% | [3] 23.5% | [4] 3.4% | [5] -0.05% | [6] 4.5%

O=c1oc(=O)c2cc3c(=O)oc(=O)c3cc12
inactive: [1] -21.4% | [2] 11.1% | [3] -6.75% | [4] -28% | [5] 7.1% | [6] -5.6%

CCCCCCSC(=O)NC(C)=O
inactive: [1] -10.3% | [2] -0.95% | [3] 1.4% | [4] -86% | [5] -18.9% | [6] 0%

COC(=O)C(C(=O)C(=O)Nc1ccccc1OC)c1csc(-n2nc(-c3ccccc3)cc2-c2ccccc2)n1 (stereo not given)
inactive: [1] 0.65% | [2] -7.85% | [3] -11.2% | [4] 21.4% | [5] 52.1% | [6] 4.95%
